{
  "source": "ChEMBL document CHEMBL3988442",
  "about": "“University of Dundee, Small-Polar-MMV Screening Library” (2021)",
  "note": "Screen size: about 48,000 compounds; about 13,000 (27%) showed an effect of 50% or more. The list shows a part of the results.",
  "data": [
    {"tested_on": "Wolbachia pipientis", "assay": "Anti-Wolbachia Cell-Based Screen", "type": "functional", "parameters": "scale not given: in the data most compounds retested in dose-response had high values", "conditions": "5 µM", "units": {"Percent Effect": "%"}, "values": [
      {"compound": "Cc1cc(C(=O)NCCCn2nccc2C2CC2)c(=O)[nH]c1C", "Percent Effect": -16.3},
      {"compound": "CCc1ccc(CNC2(c3ccc(F)cc3)CCOCC2)o1", "Percent Effect": 6.225},
      {"compound": "COc1ccccc1OCc1cc(C(=O)N2CCN[C@H](C)C2)n[nH]1", "Percent Effect": 8.163},
      {"compound": "CCn1cc(C#N)c(=O)c2cc(Br)ccc21", "Percent Effect": -20.97},
      {"compound": "O=C(c1cnccn1)N1CCCC2(CCCN2Cc2cccnc2)C1", "note": "(stereo not drawn)", "Percent Effect": 8.648},
      {"compound": "O=C(O)C(F)(F)F.O=C([C@H]1CN(Cc2ccccc2F)C[C@H]2OCC[C@@H]12)N1CCCO1", "Percent Effect": 3.627},
      {"compound": "Cc1cccnc1CN1CCN(C(=O)c2cnn(C(C)C)c2)CC1", "Percent Effect": 94.71},
      {"compound": "Cc1sc(-c2ccco2)nc1C(=O)NCC1CCOC1", "note": "(stereo not drawn)", "Percent Effect": 3.177},
      {"compound": "CCn1nc(C)c2nc(C(C)C)nc(NCCCO)c21", "Percent Effect": 5.791},
      {"compound": "Cc1ccc(CN2CCn3c(CN4CCN(C)CC4)cnc3C2C)s1.O=C(O)C(F)(F)F.O=C(O)C(F)(F)F.O=C(O)C(F)(F)F", "note": "(stereo not drawn)", "Percent Effect": 98.84},
      {"compound": "O=S(=O)(c1ccccc1F)N1CCCCC1c1cc[nH]n1", "note": "(stereo not drawn)", "Percent Effect": 126.5},
      {"compound": "CCOc1ccccc1C(=O)N1CCCC(O)(CN(C)C)C1", "note": "(stereo not drawn)", "Percent Effect": 8.806},
      {"compound": "Cc1cc(C)n(Cc2cccc(C(=O)N(CCC#N)CCC#N)c2)n1", "Percent Effect": -7.761},
      {"compound": "CCc1nccn1CCC(=O)N1CC[C@@H](c2sccc2C)[C@H](O)C1", "Percent Effect": -1.934},
      {"compound": "O=S(=O)(c1ccc(F)cc1)N1CCCCC1c1cc[nH]n1", "note": "(stereo not drawn)", "Percent Effect": 93.21},
      {"compound": "COc1ccccc1C(=O)N(C)Cc1ncc(C)c(OC)c1C", "Percent Effect": -3.019},
      {"compound": "CCC(=O)NC1CCCN(C(=O)Nc2cc(-c3ccccc3)on2)C1", "note": "(stereo not drawn)", "Percent Effect": -16.23},
      {"compound": "CN1CCN(Cc2noc(-c3cc(-c4ccc(F)cc4)n[nH]3)n2)CC1", "Percent Effect": -13.75},
      {"compound": "NC(=O)CCSCc1ccc(Br)c(F)c1", "Percent Effect": -4.384},
      {"compound": "CCc1cnc(N)nc1NCCn1cc(Cl)cn1", "Percent Effect": -1.568},
      {"compound": "CN1CC(=O)N(C2CCCNC2)Cc2c(NC3CCC3)ncnc21", "note": "(stereo not drawn)", "Percent Effect": 103.9},
      {"compound": "Cc1c(NC(=O)NCC(C)N2CCOCC2)cccc1OC(F)F", "note": "(stereo not drawn)", "Percent Effect": -9.929},
      {"compound": "Cc1nc(C)n(CC2CCCN2Cc2nc(-c3cccs3)no2)n1", "note": "(stereo not drawn)", "Percent Effect": -9.424},
      {"compound": "Cc1cc(-c2cnc(N3CCN(C)CC3)nc2-c2ccc(C)s2)on1", "Percent Effect": -10.07},
      {"compound": "Cc1ccnn1-c1ccc(C(=O)N2CCCC(n3ccnc3)C2)cc1", "note": "(stereo not drawn)", "Percent Effect": 116.9},
      {"compound": "Cc1ccc(C(C)N(C)CCS(=O)(=O)CCC(N)=O)cc1", "note": "(stereo not drawn)", "Percent Effect": 1.361},
      {"compound": "COc1nc2ccn(CCNc3cc(C)ccn3)c(=O)c2cc1C#N", "Percent Effect": -7.591},
      {"compound": "CSc1ccccc1NC(=O)CCN1CCC(C(=O)N(C)C)CC1", "Percent Effect": 8.025}
    ]}
  ]
}
